Source: the supplement of paper PMC11219838

tested on: Meloidogyne hapla J2; assay: proportion of mobile M. hapla J2 relative to DMSO control (fraction of DMSO control); higher = more viable, less nematicidal, active = 0.7 or less; conditions: 60 µM; 5 days; temperature: 20 °C
Procedure: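 DODA library (846 commercial 1,3,4- and 1,2,4-oxadiazole compounds plus commercial nematicide controls) screened at a single dose of 60 µM (0.6% DMSO) in 96-well plates, two biological replicates. Read-outs: C. elegans N2 L1 survival/reproduction score at day 6, 20 °C (0: 0-10 worms, 1: 11-20, 2: 21-50, 3: >50, 4: overgrown/starved). C. elegans daf-2 dauer, D. dipsaci and M. hapla J2 mobility at day 5, 20 °C, and P. penetrans mobility at day 5, 20 °C, each relative to DMSO controls. M. hapla egg hatching at day 12, 25 °C, relative to the mean of 8 DMSO wells on the same plate.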

Structure (SMILES) | proportion of mobile M. hapla J2
CC(=O)Nc1cccc(-c2nnc(SCc3ccccc3)o2)c1 | 0.976 (inactive)
Cc1ccc(-c2nc(-c3ccc4c(c3)OCO4)no2)cc1 | 1 (inactive)
CC(C)c1ccc(OCc2nc(-c3ccccn3)no2)cc1 | 1.01 (inactive)
O=C(CSc1nnc(-c2ccccc2)o1)Nc1ccccc1C(F)(F)F | 0.918 (inactive)
CCOc1ccccc1-c1nc(-c2ccc(Cl)cc2)no1 | 0.856 (inactive)
NC(=O)COc1ccccc1-c1nc(-c2ccccc2Cl)no1 | 0.851 (inactive)
CCCC(=O)Nc1ccccc1-c1nc(-c2cccnc2)no1 | 1.04 (inactive)
Brc1cccc(-c2nc(-c3ccncc3)no2)c1 | 0.991 (inactive)
Clc1ccc(CSc2nnc(-c3ccccc3)o2)c(Cl)c1 | 1.03 (inactive)
CCOc1cc(-c2nc(-c3ccc(C)nc3OCC)no2)cc(OCC)c1OCC | 0.908 (inactive)
CCOc1cc(-c2nc(-c3cccnc3)no2)cc(OCC)c1OCC | 1.05 (inactive)
COc1ccc(-c2noc(C34CC5CC(CC(C5)C3)C4)n2)cc1 | 1.04 (inactive)
O=C(CSc1nnc(-c2ccco2)o1)c1ccc(Br)cc1 | 0.997 (inactive)
COc1ccc(-c2noc(COc3ccc(C)c(C)c3)n2)cc1 | 0.969 (inactive)
Cc1ccccc1-c1noc(COc2ccc(Cl)cc2Cl)n1 | 1.02 (inactive)
Cc1ccccc1-c1nnc(SCc2ccccc2)o1 | 0.986 (inactive)
O=C(CSc1nnc(-c2cccnc2)o1)c1ccc2ccccc2c1 | 0.74 (inactive)
CCOc1ccccc1-c1nnc(SCC(=O)Nc2ccccc2)o1 | 0.907 (inactive)
Cc1ccccc1-c1noc(-c2cccc(Br)c2)n1 | 1.04 (inactive)
Cc1ccc(-c2nnc(SCC(=O)Nc3ccccc3)o2)cc1 | 0.996 (inactive)

Structure (SMILES) | proportion of mobile M. hapla J2
COc1cccc(-c2noc(-c3cccc(F)c3)n2)c1 | 1.01 (inactive)
Clc1ccccc1-c1noc(-c2cccnc2)n1 | 0.883 (inactive)
CCOc1cc(-c2nc(-c3cc4ccccc4nc3OC)no2)cc(OCC)c1OCC | 1.04 (inactive)
CCCc1ccc(-c2ccc(-c3nc(-c4ccccn4)no3)cc2)cc1 | 0.978 (inactive)
O=C(CSc1nnc(-c2ccccc2)o1)Nc1cccc(Br)c1 | 1.05 (inactive)
N#Cc1ccccc1CSc1nnc(-c2ccncc2)o1 | 0.826 (inactive)
COc1ccc(NC(=O)c2ccccc2-c2nc(-c3ccccc3C)no2)cc1 | 0.81 (inactive)
COc1ccc(-c2nnc(SCC(=O)Nc3ccc(C(C)C)cc3)o2)cc1 | 0.967 (inactive)
O=C(CSc1nnc(-c2ccc(Br)cc2)o1)Nc1cccc2ccccc12 | 0.923 (inactive)
Cc1ccc(NC(=O)CSc2nnc(-c3ccncc3)o2)cc1Cl | 0.939 (inactive)
CCN(CC)C(=O)CSc1nnc(-c2ccc(Cl)cc2Cl)o1 | 1.03 (inactive)
Fc1ccccc1OCc1nc(-c2ccc(Cl)cc2)no1 | 1 (inactive)
Cc1ccc(OCc2nc(-c3ccncc3)no2)c(Br)c1 | 0.993 (inactive)
O=C(CSc1nnc(-c2ccc(Br)cc2)o1)N1CCCCCC1 | 0.844 (inactive)
Cc1ccccc1-c1noc(CSc2nc3ccccc3[nH]2)n1 | 0.918 (inactive)
Cc1ccc(-c2noc(COc3ccc(Cl)cc3C)n2)cc1 | 0.996 (inactive)
C(=C\c1ccccc1)/CSc1nnc(-c2ccncc2)o1 | 0.979 (inactive)
Cc1cc(C)c(NC(=O)CSc2nnc(-c3ccc(Br)cc3)o2)c(C)c1 | 1 (inactive)
O=C(CSc1nnc(-c2ccc(Cl)cc2)o1)Nc1ccc(F)cc1 | 0.912 (inactive)
Cc1ccccc1CSc1nnc(-c2ccco2)o1 | 0.547 (active)
